# Reference: paper PMC5540273 (PLoS ONE, 2017)
# Tests used:
# Conditions in all cases: concentration: 1 μM, replicates: in singlicate; n = 1
# CSF1R = system: CSF1R
# CSK = system: CSK
# CSNK1A1L = system: CSNK1A1L
# CSNK1A1 = system: CSNK1A1
# CSNK1D = system: CSNK1D
# CSNK1E = system: CSNK1E
# CSNK1G1 = system: CSNK1G1
# CSNK1G2 = system: CSNK1G2
# CSNK1G3 = system: CSNK1G3
# CSNK2A1 = system: CSNK2A1
# 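Further: KINOMEscan kinase panel screen.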
SMILES,%Inh (CSF1R) [%],%Inh (CSK) [%],%Inh (CSNK1A1L) [%],%Inh (CSNK1A1) [%],%Inh (CSNK1D) [%],%Inh (CSNK1E) [%],%Inh (CSNK1G1) [%],%Inh (CSNK1G2) [%],%Inh (CSNK1G3) [%],%Inh (CSNK2A1) [%]
Cn1c(=O)c(F)c(Nc2ccc(I)cc2F)c2c(=O)n(OC[C@H](O)CO)cnc21,21,20,0,36,12,25,11,20,4,0
COc1cc2ncn(-c3cc(OCc4ccncc4)c(C(N)=O)s3)c2cc1OC [GSK336313],15,0,2,0,8,29,0,0,30,2
COc1cc(Nc2nccc(N3CCC(NC(=O)C4COc5ccccc5O4)C3)n2)cc(OC)c1OC (stereo not shown) [GSK1379761],20,0,0,0,0,0,3,0,2,0
COc1cccc(C2=C(Nc3cccc(C(=O)O)c3)C(=O)NC2=O)c1 [SB-390770],0,0,12,0,0,2,2,0,7,7
